Source: the supplement of paper PMC10338343
± gives the standard deviation.

Each sequence was assayed on MILI (PIWIL2) piRISC loaded with L1MC piRNA (26 nt) (assay: pre-steady-state target cleavage rate (min^-1); guide: L1MC piRNA 5'p-UAACUAAAUACUAUGCAAGCUGUAGG; MIWI and MILI are mouse PIWI proteins and EfPiwi is from a freshwater sponge; tags in brackets are library labels; higher = faster piRNA-guided slicing of the target). Conditions: auxiliary factor: none (no GTSF1).
Procedure, shortened: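 Three pooled Cleave-'n-Seq trials supplied the data, with k3 capped at 0.0001 min^-1. In each, […] transcribed, DNA-blocked target RNA library and 1 nM active affinity-purified piRISC with one synthetic guide reacted in HEPES–potassium acetate buffer at 33 °C for 0–8 or 0–960 min, with or without 500 nM GTSF1 partner protein. Uncleaved targets were sequenced and normalised to depth and to weakly complementary targets. A burst-and-steady-state fit provided the pre-steady-state cleavage rate.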
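Further: 1 nM active piRISC with 0.1 nM target library at 33 °C single turnover.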

Sequence	pre-steady-state target cleavage rate
UCCUCCUACAGGUUGGAUAGUAUUUAGUUA	0.00699 ± 0.0018
UCCUGGUACAGCAUGCAUAGUUUUUAGUUA	0.00749 ± 0.0033
UCCUCCUACAGCUUGGAUAGUAUUUAGUAA	0.00459 ± 0.0023
UCCUGCUUCAGCUUGCAUAGUUUUUAGUUA	0.00355 ± 0.0025
UCCUGGAACAGAUUGCAUAGUAUUUAGUUA	0.0113 ± 0.0023
UCCUGGAUCAGCUUGCAUAGUAUUUAGUUA [g2:g22:cont:t1A]	0.00864 ± 0.0019
UCCUGGAUCAGCAUGCAUAGUAUUAAGUUA	0.00634 ± 0.0023
UCCUGCUACAGCUUGCUUAGUAAUUAGUUA	0.00332 ± 0.0026
UCCUCCUACUCGUUGCAUAGUAUUUAGUAA	0.00408 ± 0.0019
UCCUCCUACAGCUUCCUUAGUAUUUAGUUA	0.00443 ± 0.002
UCCUGGUAGUGCUUGCAUAGUAUUUAGUUA	0.00947 ± 0.0025
UCCUGGAUCAGCUUGCAUUGUAUUAAGUUA	0.00356 ± 0.0025
UCCUCCUACAGCUUGCAAAGUAUUUAGUAA	0.00404 ± 0.0019
UCCUCCUAGUCCUUGCAUAGUAUUUAGUAA	0.0027 ± 0.0023
UCCUGGAUGAGCUUUCAUAGUAUUUAGUUA	0.00493 ± 0.0026
UCCUGCUACAGCUUGCCUAGUAUUUAGUUA	0.0074 ± 0.0022
UCCUCCAACACCUUGCAUAGUAUUUAGUUA	0.00554 ± 0.0024
UCCUGGAUCAGCUUUCAUAGUAUUUAGUUA	0.0048 ± 0.0029
UCCUCCUACAGCAUGCAUAGUAUUUUGUUA	0.00296 ± 0.0027
UCCUGGAUGUCCUUGCAUAGUAUUAAGUUA	0.00289 ± 0.0026
UCCUGGAUCAGCUUGGAUAGUAUUUAGUAA	0.00324 ± 0.0026
UCCUGGAUGAGCUAGCAUACUAUUUAGUUA	0.00398 ± 0.0027
UCCUGCUACAGGUUGGAUAGUAUUUAGUUA	0.00926 ± 0.0025
UCCUGGUACAGCUUGCAAACUAUUUAGUUA	0.00378 ± 0.0028
